Common to all, as to parameters: species or system human, MV4-11 + K-562 + COLO205 + SK-N-BE2 + OVCAR-8
The subject of one assay is PGK1. The conditions noted are these: read-out: apparent Kd; compound concentrations: 100 nM and 1000 nM (sheet 'Samples'), CATDS: 0.39771264362053399; n = 1.
The next assay relates to CDC42BPG. Conditions: read-out: apparent Kd; compound concentrations: 100 nM and 1000 nM (sheet 'Samples'), CATDS: 6.5617212110221396E-2; n = 1.
A further assay deals with GRAMD1A. Conditions: read-out: apparent Kd; compound concentrations: 100 nM and 1000 nM (sheet 'Samples'), CATDS: 4.7101579015389999E-2; n = 1.
For another assay, the system named is MAP4K4. Conditions: read-out: apparent Kd; compound concentrations: 100 nM and 1000 nM (sheet 'Samples'), CATDS: 5.45482325953821E-2; n = 1.
For the next assay, the system named is HMOX2. The conditions noted are these: read-out: apparent Kd; compound concentrations:100 nM and 1000 nM (sheet 'Samples'); n = 1.
The next assay concerns SMC4. The conditions noted are these: read-out: apparent Kd; compound concentrations: 100 nM and 1000 nM (sheet 'Samples'), CATDS: 0.290936381936651; n = 1.
A further assay concerns RAB6A;RAB6B. The conditions noted are these: read-out: apparent Kd; compound concentrations: 100 nM and 1000 nM (sheet 'Samples'), CATDS: 6.2517900726017095E-2; n = 1.
For the next assay, the system named is SMG1. The conditions noted are these: read-out: apparent Kd; compound concentrations: 100 nM and 1000 nM (sheet 'Samples'), CATDS: 0.40091827457547202; n = 1.
The test system of another assay is PRKG1. Conditions: read-out: apparent Kd; compound concentrations:100 nM and 1000 nM (sheet 'Samples'); n = 1.
In another assay the test system is PRKX. Conditions: read-out: apparent Kd; compound concentrations:100 nM and 1000 nM (sheet 'Samples'); n = 1.
For the next assay, the system named is ROCK2. Conditions: read-out: apparent Kd; compound concentrations:100 nM and 1000 nM (sheet 'Samples'); n = 1.
Another assay deals with AGPS. Conditions: read-out: apparent Kd; compound concentrations:100 nM and 1000 nM (sheet 'Samples'); n = 1.
The subject of the next assay is IARS. Conditions: read-out: apparent Kd; compound concentrations: 100 nM and 1000 nM (sheet 'Samples'), CATDS: 0.121118103418118; n = 1.
A further assay has as its system IGF1R. Conditions: read-out: apparent Kd; compound concentrations: 100 nM and 1000 nM (sheet 'Samples'), CATDS: 4.98725467652835E-2; n = 1.
In the next assay the test system is INSR. Conditions: read-out: apparent Kd; compound concentrations: 100 nM and 1000 nM (sheet 'Samples'), CATDS: 5.9878421296946899E-2; n = 1.
For a further assay, the system named is CAMK2G. Conditions: read-out: apparent Kd; compound concentrations:100 nM and 1000 nM (sheet 'Samples'); n = 1.

On to `Cc1[nH]nc2c1N=C(c1ccccc1Cl)c1cc([N+](=O)[O-])ccc1N2` [RO0274406-000], for which, in the assay on PGK1, the potency estimated from few doses is 37.7 nM.
In the case of `COc1ccc(-c2nn3ncccc3c2-c2ccnc(Nc3ccc4c(c3)OCCO4)n2)cc1` [GW827106X], the figures for the potency estimated from few doses in the assay with CDC42BPG, in the assay on GRAMD1A and in the assay with MAP4K4 were 834 nM, 1730 nM and 1220 nM, respectively.
In the case of `Nc1c(C(=O)c2ccccc2)cnn1-c1ccc(F)cc1` [RO1151246-000], the potency estimated from few doses with HMOX2 is 2210 nM.
As for `O=C1NC(=O)C(c2cccc(Cl)c2)=C1Nc1ccc(O)c(Cl)c1` [SB-409514], in the assay on SMC4, the potency estimated from few doses is 1760 nM.
Take `Fc1cccc(COc2ccc(Nc3ncncc3C#Cc3ccccc3)cc2Cl)c1` [GW651576X]: the potency estimated from few doses in the assay with RAB6A;RAB6B is 1160 nM.
For `COc1ccc(-c2ccncc2)cc1C(N)=O` [GSK605714A], in the assay with SMG1, the potency estimated from few doses is 1830 nM.
Take `COc1ccc(C2=NC(c3ccc(Cl)cc3F)C(C(=O)Nc3ccc4[nH]ncc4c3)=C(C)N2)cn1.O=C(O)C(F)(F)F` (stereo not shown) [GSK534913A]: the potency estimated from few doses in the assay on PRKG1 is 825 nM; in the assay on PRKX, 758 nM; in the assay on ROCK2, 131 nM.
As for `COc1ccc(COc2ccc(Cc3cnc(N)nc3N)cc2OC)cc1` [GW632580X], the potency estimated from few doses with AGPS was 1650 nM.
In the case of `CS(=O)(=O)c1ccc(-c2nc3n(c2-c2ccncc2)CCC3)cc1` [SKF-105942], the potency estimated from few doses with IARS was 1900 nM.
For the compound `COc1cc(N2CCN(C(C)C)CC2)ccc1Nc1nc(Nc2cccc(F)c2C(=O)O)c2cc[nH]c2n1` [GSK1819799A], the results for the potency estimated from few doses in the assay with IGF1R and with INSR were 1270 nM and 816 nM, respectively.
For `Cl.Oc1ccc2ncnc(Nc3ccc(OCc4ccccc4)cc3)c2c1` [GI262866A], the potency estimated from few doses in the assay with CAMK2G was 385 nM.

These data come from publication PMC11062922 (Nature Chemical Biology, 2023).
